Bioassay records (PubChem BioAssay)
Hits are enriched below; roughly 2.4% of the tested compounds scored in any of these assays.
D2 ag-1: activates the human D2 dopamine receptor | P14416 | HEK293 T-REx D2 cells, calcium flux agonist mode | activation, % at 2 µM | 0.53% of 340,000 active | AID 485358;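 active means activation over 3 SD above normal in the single-dose calcium agonist read, cut at about 30% in these data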
Target sequence (P14416 whole entry, looked up): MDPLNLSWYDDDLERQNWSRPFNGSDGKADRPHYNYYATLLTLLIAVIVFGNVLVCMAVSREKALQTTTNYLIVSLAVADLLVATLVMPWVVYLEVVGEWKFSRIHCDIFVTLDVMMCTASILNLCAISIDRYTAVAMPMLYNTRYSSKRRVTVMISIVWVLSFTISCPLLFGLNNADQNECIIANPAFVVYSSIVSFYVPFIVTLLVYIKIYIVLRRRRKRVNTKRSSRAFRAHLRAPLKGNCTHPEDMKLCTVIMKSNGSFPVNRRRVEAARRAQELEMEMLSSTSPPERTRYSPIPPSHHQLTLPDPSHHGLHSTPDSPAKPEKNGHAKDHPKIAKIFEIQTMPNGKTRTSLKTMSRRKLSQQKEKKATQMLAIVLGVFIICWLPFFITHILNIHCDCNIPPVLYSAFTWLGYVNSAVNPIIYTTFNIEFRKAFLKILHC
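Calcium-flux readout, 1 cycle/sec over 180 s following compound pin transfer, in inducible HEK293 Trex D2 cells (force-coupled); dopamine controls included. Positive calcium responses during this window marked compounds as potential agonists.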
D2 ag-2: agonists of human D2 dopamine receptor (beta-arrestin); DiscoveRx PathHunter D2 beta-arrestin, luminescence, 90 min; 100% = 57 uM dopamine signal; activation, % (test concentration not listed); P14416; 0.084% of 360,000 active; in the data active means activation above about 40%; inconclusive means between about 15% and that limit
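Agonist mode: compounds alone added to overnight-plated D2 PathHunter cells for 90 min at 37 C, with 57 uM final dopamine (EC100) defining full response. Beta-arrestin recruitment detected by chemiluminescent reagent, read after 1 h at ambient temperature.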
D2 PAM-1: D2 dopamine receptor (human) potentiation; P14416; HEK293 T-REx D2, calcium flux, EC20 dopamine potentiation; potentiation, % at 10 µM; 0.34% of 340,000 active;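 active means potentiation over 3 SD above the plate norm, cut at about 30% in these data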
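Cells plated with tetracycline inducer and held overnight at 30 C; calcium dye loaded 30–90 min at room temperature; baseline taken, compound added and read 180 s; EC20 dopamine then added and read 180 s.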
D2 antag: antagonists of human D2 dopamine receptor. P14416. HEK293 TREx D2 cells, calcium flux, dopamine EC80. inhibition, % at 10 µM. 2% of 340,000 active. AID 485344; in the data active means inhibition above about 30%; inactive means below that, where a call was filed
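In this primary screen, negative modulation is detected by tracking calcium flux after an EC80 dopamine challenge in inducible HEK293 T-REx D2 cells preexposed to test compound for 180 s.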
D2 PAM-2: positive allosteric modulators of human D2 dopamine receptor; DiscoveRx D2 beta-arrestin cells, luminescence, 90 min; 100% = 57 uM dopamine signal; potentiation, % (test concentration not listed); 0.23% of 360,000 active; in the data active means potentiation above about 50%; inconclusive means mostly about 30% to 49%
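PathHunter D2 cells, attached overnight at 37 deg C, received compound in DMSO plus dopamine at EC20 (50 nM final) for 90 min at 37 deg C. Beta-arrestin recruitment was read as luminescence after 1 h with detection reagent at ambient temperature.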
Of the large screens only hits and unclear results are named; the others gave an inactive call.

O=C(O)c1cc(-c2ccc(Cl)s2)[nH]n1	none
Cc1cnc(CN2CCCC(C(=O)c3ccc4c5c(cccc35)CC4)C2)[nH]1 (stereo not given)	none
O=c1cc(-c2ccccc2Cl)oc2ccc([N+](=O)[O-])c(O)c12	none
Nc1ncc(S(=O)(=O)NCc2ccc(F)cc2)cn1	none (no result: D2 ag-2, D2 antag, D2 PAM-2)
CN(C(=O)Nc1ccccc1)C1CCCc2ccccc21 (stereo not given)	D2 antag 30.4
COc1ccc(OC)c(S(=O)(=O)N2CCN(CC(O)COc3ccc(C#N)cc3)CC2)c1 (stereo not given)	none
COc1ccc(C(=O)/C=C2\Sc3ccccc3N2C)cc1	D2 antag 40.5
O=C(NCc1cccc(Cl)c1)c1ccc2nc(N3CCCCC3)sc2c1	none (no result: D2 ag-2, D2 antag, D2 PAM-2)
COc1ccc(C(=O)Nc2ccc(NC(=O)c3ccccc3)cc2)cc1S(=O)(=O)N1CCOCC1	none
O=C(Cc1c(F)cccc1Cl)NC1CCN(Cc2ccccc2)CC1	none (no result: D2 ag-1, D2 PAM-1, D2 antag)
COc1ccc(-c2cc3ccccc3n2CC(O)CN2CCC(C)CC2)cc1 (stereo not given)	D2 antag 81
O=C(O)c1cc2c(s1)-c1ccccc1OC2	none
COCCNC(=O)CSc1nnc(NC(=O)Nc2ccc(C)cc2)s1	none (no result: D2 ag-2, D2 antag, D2 PAM-2)
Cc1cc(SCC(=O)N/N=C/c2ccc(O)c(O)c2O)c(C)cc1Br	D2 ag-2 inconclusive, D2 PAM-2 57
COc1ccccc1OCc1ccc(C(=O)N/N=C/c2ccco2)cc1	D2 antag 44
C/C(Cn1cnc([N+](=O)[O-])n1)=N\NC(=O)c1ccccc1O	none
O=C(CN1C(=O)c2ccccc2C1=O)Nc1ccccc1N1CCOCC1	none
O=C(OCC(=O)N1CCN(c2ccccc2)CC1)c1cccc([N+](=O)[O-])c1	D2 antag 30
N#CC1=C(N)C(C#N)(C#N)[C@H](c2ccoc2)[C@H]2CN(Cc3ccccc3)CC=C12	D2 ag-1 31
Oc1cccc(Nc2nc(N3CCOCC3)nc(N3CCOCC3)n2)c1	D2 antag 36
CCn1c(NCc2cccc(Cl)c2)nc2ccccc21	none (no result: D2 ag-2, D2 antag, D2 PAM-2)
Cn1nnc(NC(=S)NC(=O)c2cc(Cl)ccc2Cl)n1	D2 antag 31
O=C(CSc1nc2c([nH]c3ccccc32)c(=O)n1-c1cccc(Cl)c1)N1CCCC1	none (no result: D2 ag-2, D2 antag, D2 PAM-2)
CCCc1nnc(SCC(=O)N2CCCCC2C)n1CC1CCCO1 (stereo not given)	D2 PAM-1 37 (no result: D2 ag-1, D2 antag)
COc1ccc(-c2cn3nc(SCC(=O)Nc4ccccc4F)ccc3n2)cc1	none (no result: D2 ag-2, D2 antag, D2 PAM-2)
COc1ccc(-c2nc(CS(=O)(=O)CC(=O)NCc3cccc(F)c3)c(C)o2)cc1	D2 antag 54.3
Cc1ccc(-c2nc3c(c(=O)c4ccccc4n3C)c(=O)n2Cc2ccco2)cc1	D2 antag 35.6
Cc1cccc(N2CCN(CCCNC(=O)c3ccc(NC(=O)C4=CSCCO4)cc3)CC2C)c1 (stereo not given)	D2 antag 36.3
c1ccc(-c2onc3cc4c(cc23)OCCO4)cc1	D2 ag-2 inconclusive, D2 PAM-2 117.0
Cc1ccccc1CN1C(=O)c2ccccc2S(=O)c2ccc(C(=O)NCc3ccco3)cc21 (stereo not given)	none (no result: D2 ag-2, D2 antag, D2 PAM-2)
COc1ccc(-c2csc(C)n2)cc1Br	D2 antag 36
COCCCNC(=O)Cn1c(=O)n(-c2ccc(C)c(C)c2)c(=O)c2c3c(sc21)CCCCC3	none (no result: D2 ag-2, D2 antag, D2 PAM-2)
O=C(CN1C(=O)C2CCCCN2c2ccc(C(=O)N3CCCC3)cc21)NCc1ccccc1 (stereo not given)	none (no result: D2 ag-2, D2 antag, D2 PAM-2)
CN(C)c1ccc(/C=C/C(=O)c2ccc(O)cc2)cc1	none (no result: D2 ag-1, D2 PAM-1, D2 antag)
CCOC(=O)C1CCN(CCCSc2ccc(Cl)cc2)CC1	D2 antag 46
Cc1nc2ccn(Cc3cccs3)c(=O)c2cc1C(=O)Nc1ccccc1	none (no result: D2 ag-2, D2 antag, D2 PAM-2)
CCOC(=O)CSc1nnc(-c2cccs2)n1-c1ccccc1	D2 PAM-1 32
O=C(/C=C/[C@H]1O[C@@H](n2ccc(=O)[nH]c2=O)[C@H](O)[C@@H]1O)N1CCN(Cc2ccc(F)cc2)CC1	none (no result: D2 ag-1, D2 PAM-1, D2 antag)
Cc1cc(F)ccc1S(=O)(=O)N1CCCOC1CNC(=O)C(=O)NCCCN1CCOCC1 (stereo not given)	D2 ag-1 32
O=C(c1ccco1)N1CCN(c2ccc(F)cc2)CC1	none
CC1CCN(S(=O)(=O)c2cccc(S(=O)(=O)N3CCCC3)c2)CC1	none
COc1ccc(N2CCC(CNS(=O)(=O)c3cccc(C(F)(F)F)c3)C2)cc1 (stereo not given)	D2 antag 38 (no result: D2 PAM-1)
CC(C)CNc1oc(-c2ccco2)nc1C#N	D2 PAM-1 35.8
COc1ccc(S(=O)(=O)N2CCOC23CCN(C(=O)c2ccccc2Br)CC3)cc1	D2 PAM-1 71
CNC(=S)N1CCC(c2nc3ccccc3s2)CC1	D2 antag 68
Cc1ccc(OCc2cc(C(=O)N(C)CCc3nc4ccccc4[nH]3)no2)cc1C	none
COc1ccc(CCNC(=S)NCCc2ccc(OC)c(OC)c2)cc1OC	none
N#Cc1c(SCc2ccccc2)sc(C(=O)c2ccccc2)c1N	D2 antag 65
CC1CCc2c(sc(NC(=O)c3cc4nc(-c5ccc(Cl)cc5)cc(C(F)(F)F)n4n3)c2C#N)C1 (stereo not given)	none (no result: D2 ag-2, D2 antag, D2 PAM-2)
COc1cccc(C2CC(c3ccc(Cl)cc3Cl)n3nc(N)nc3N2)c1 (stereo not given)	none
COc1cccc(-c2cccc(NC(=O)C3CCN(Cc4ccc(C)o4)CC3)c2)c1	none
CCN(c1ccccc1C(=O)O)S(=O)(=O)c1cccc2nsnc12	D2 antag 30.6
Cc1ccccc1NS(=O)(=O)c1ccc(C2CNC(=O)C2)cc1 (stereo not given)	D2 antag 66 (no result: D2 PAM-1)
CC1(C)Cc2ccccc2-c2nnc(-c3ccc4ccccc4n3)n21	D2 PAM-1 44
Cc1ccc(NC(=O)CCn2c(=O)[nH]c3ccsc3c2=O)cc1	none
O=C(N/N=C/c1cccc(Br)c1)C1CC(=O)N(c2ccccc2)C1 (stereo not given)	D2 antag 35
O=C(c1ccc(NC(=O)C2(c3ccccc3)CCOCC2)cc1)N1CCOCC1	D2 antag 32
O=C(c1ccsc1)N1CCCC(N2CCN(c3cccc(Cl)c3)CC2)C1 (stereo not given)	none
Cc1cc2c(OCC(O)CNC3CCCCC3)cccc2[nH]1 (stereo not given)	D2 antag 60
Cc1ccc(Nc2nc3ccccc3s2)cc1	none
Cc1ccc(CN2CCN(C(=O)C3CCC3)CC2)cc1	none
NC(=O)C1CCCNC1 (stereo not given)	D2 antag 47
CCCCOc1ccc(S(=O)(=O)NNC(=O)c2cc3ccccc3o2)cc1	D2 antag 44
